Active and inactive are the calls of the source. How the source made its calls: active means hit-call score of the fitted dose curve at least 0.9, where 1 is the maximum; inactive means score below 0.9.
Assays:
[1] = read-out: Vascular cell adhesion molecule 1 (VCAM1), VCAM1 (gene 7412); experiment: BSK_CASM3C_VCAM1: BioMAP Diversity Plus: CASM3C Assay for Vascular cell adhesion molecule 1 (VCAM1) Biomarker Activity (AID 2283055); conditions: primary human coronary artery smooth muscle cells; actives raise or lower the signal;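 further: VCAM-1 protein level quantified by ELISA on the cells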
[2] = read-out: Collagen III, COL3A1 (gene 1281); experiment: BSK_hDFCGF_CollagenIII: BioMAP Diversity Plus: hDFCGF Assay for Collagen III Biomarker Activity (AID 2283056); conditions: primary human foreskin fibroblasts; actives raise or lower the signal
Outline: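 ELISA read-out of collagen III from human skin fibroblast cultures sampled 24 h post-dosing. Values were derived by bidirectional fitting relative to the DMSO vehicle control.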

[3] = read-out: Epidermal growth factor receptor (EGFR), EGFR (gene 1956); experiment: BSK_hDFCGF_EGFR: BioMAP Diversity Plus: hDFCGF Assay for Epidermal growth factor receptor (EGFR) Biomarker Activity (AID 2283057); conditions: primary human foreskin fibroblasts; actives raise or lower the signal
Outline: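 EGFR levels by ELISA in human dermal fibroblast cultures, 24 h post-treatment, fitted bidirectionally versus DMSO. Parallel wells stained with sulforhodamine B to detect overt cytotoxicity.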

[4] = read-out: Interleukin-8 (IL8), CXCL8 (gene 3576); experiment: BSK_hDFCGF_IL8: BioMAP Diversity Plus: hDFCGF Assay for Interleukin-8 (IL8) Biomarker Activity (AID 2283058); conditions: primary human foreskin fibroblasts; actives raise or lower the signal
Outline: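 Cells used are human skin primary fibroblasts. Chemical is added, cultures run 24 h, then IL-8 is quantified by ELISA, and gain or loss versus DMSO control is fitted in both directions.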

[5] = BSK_hDFCGF_Proliferation: Cell Proliferation Assessment in the BioMAP Diversity Plus: hDFCGF Assay (AID 2283059); conditions: primary human foreskin fibroblasts;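 further: curves fitted for both rise and fall of signal versus DMSO baseline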
Outline: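 Sub-confluent human foreskin fibroblast cultures receive test chemical […]. Relative cell number is quantified by sulforhodamine B staining (0.1%, after 10% TCA fixation) at 560 nm, with bidirectional fitting referenced to DMSO.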

[6] = BSK_hDFCGF_SRB: Viability Assessment in the BioMAP Diversity Plus: hDFCGF Assay (AID 2283061); conditions: primary human foreskin fibroblasts;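 further: cells exposed to compound for 24 h before the read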
Outline: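 Readout is SRB absorbance at 560 nm, reflecting total protein in parallel cultures of human foreskin fibroblasts harvested 24 h after chemical dosing. Activity was fitted bidirectionally relative to DMSO.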

[7] = read-out: TIMP metallopeptidase inhibitor 1 (TIMP1), TIMP1 (gene 7076); experiment: BSK_hDFCGF_TIMP1: BioMAP Diversity Plus: hDFCGF Assay for TIMP metallopeptidase inhibitor 1 (TIMP1) Biomarker Activity (AID 2283062); conditions: primary human foreskin fibroblasts; actives raise or lower the signal
Outline: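 Human skin fibroblasts (primary), hDFCGF system; compound exposure 24 h; TIMP-1 by ELISA; bidirectional fit vs DMSO negative control; overt cytotoxicity by SRB in parallel wells.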

[8] = read-out: Monokine induced gamma interferon (MIG), CXCL9 (gene 4283); experiment: BSK_hDFCGF_MIG: BioMAP Diversity Plus: hDFCGF Assay for Monokine induced gamma interferon (MIG) Biomarker Activity (AID 2283063); conditions: primary human foreskin fibroblasts; actives raise or lower the signal
Outline: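 Chemicals were added to primary human foreskin fibroblast cultures, which were sampled 24 h later. MIG levels were then quantified by ELISA and responses fitted in both directions relative to DMSO.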

[9] = read-out: Matrix Metallopeptidase 1 (MMP1), MMP1 (gene 4312); experiment: BSK_hDFCGF_MMP1: BioMAP Diversity Plus: hDFCGF Assay for Matrix Metallopeptidase 1 (MMP1) Biomarker Activity (AID 2283064); conditions: primary human foreskin fibroblasts; actives raise or lower the signal
Outline: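 MMP1 levels quantified by ELISA 24 h after dosing human dermal fibroblast cultures, with parallel SRB total-protein staining for overt cytotoxicity. Data fitted in both directions against DMSO baseline.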

[10] = read-out: Vascular cell adhesion molecule 1 (VCAM1), VCAM1 (gene 7412); experiment: BSK_hDFCGF_VCAM1: BioMAP Diversity Plus: hDFCGF Assay for Vascular cell adhesion molecule 1 (VCAM1) Biomarker Activity (AID 2283065); conditions: primary human foreskin fibroblasts; actives raise or lower the signal;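 on AC50: VCAM-1 protein level quantified by ELISA after 24 h chemical exposure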
Outline: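 Human foreskin fibroblast primary cells, chemical exposure 24 h; VCAM-1 by ELISA; bidirectional fit, DMSO = negative control/baseline.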

[11] = read-out: Plasminogen activator inhibitor-1 (PAI1), SERPINE1 (gene 5054); experiment: BSK_hDFCGF_PAI1: BioMAP Diversity Plus: hDFCGF Assay for Plasminogen activator inhibitor-1 (PAI1) Biomarker Activity (AID 2283066); conditions: primary human foreskin fibroblasts; actives raise or lower the signal
Outline: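 PAI-1 levels in human dermal foreskin fibroblasts were quantified by ELISA 24 h after dosing, with gain or loss analysed against DMSO. Overt cytotoxicity was checked by sulforhodamine B total-protein staining in parallel cultures.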

[12] = read-out: Intercellular Adhesion Molecule 1 (ICAM1), ICAM1 (gene 3383); experiment: BSK_KF3CT_ICAM1: BioMAP Diversity Plus: KF3CT Assay for Intercellular Adhesion Molecule 1 (ICAM1) Biomarker Activity (AID 2283067); conditions: primary human keratinocytes with fibroblasts; actives raise or lower the signal
Outline: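 ICAM-1 levels are measured by ELISA 24 h after dosing a primary human co-culture of keratinocytes and foreskin fibroblasts. Activity in either direction is fitted relative to DMSO vehicle.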

[13] = read-out: Interferon-gamma inducible Protein 10 (IP10), CXCL10 (gene 3627); experiment: BSK_KF3CT_IP10: BioMAP Diversity Plus: KF3CT Assay for Interferon-gamma inducible Protein 10 (IP10) Biomarker Activity (AID 2283068); conditions: primary human keratinocytes with fibroblasts; actives raise or lower the signal
Outline: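 ELISA read-out of IP-10 after 24 h chemical dosing of human skin primary co-culture (keratinocytes, foreskin fibroblasts). Gain or loss of signal relative to DMSO, bidirectional curve fit.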

[14] = BSK_KF3CT_SRB: Viability Assessment in the BioMAP Diversity Plus: KF3CT Assay (AID 2283069); conditions: primary human keratinocytes with fibroblasts;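 further: read 24 h after compound addition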
Outline: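 Cytotoxicity was gauged by SRB staining (0.1% SRB, 10% TCA fixation, 560 nm) of parallel cultures at 24 h. The cells were primary human skin keratinocytes co-cultured with fibroblasts, and activity was fitted in both directions against DMSO.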

[15] = read-out: Interleukin-1 alpha (IL1a), IL1A (gene 3552); experiment: BSK_KF3CT_IL1a: BioMAP Diversity Plus: KF3CT Assay for Interleukin-1 alpha (IL1a) Biomarker Activity (AID 2283070); conditions: primary human keratinocytes with fibroblasts; actives raise or lower the signal
Outline: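 IL-1a was detected by ELISA 24 h after chemical treatment of a co-culture of human skin keratinocytes and foreskin fibroblasts. Gain or loss of signal was fitted against the DMSO baseline.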

[16] = read-out: TIMP metallopeptidase inhibitor 2 (TIMP2), TIMP2 (gene 7077); experiment: BSK_KF3CT_TIMP2: BioMAP Diversity Plus: KF3CT Assay for TIMP metallopeptidase inhibitor 2 (TIMP2) Biomarker Activity (AID 2283071); conditions: primary human keratinocytes with fibroblasts; actives raise or lower the signal
Outline: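 TIMP-2 measured by ELISA at 24 h in human keratinocyte/fibroblast primary co-cultures exposed to chemicals. Both increases and decreases were fitted against DMSO. Parallel cultures were stained with SRB for total protein as an overt-cytotoxicity check.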

[17] = read-out: Transforming growth factor beta 1 (TGFb1), TGFB1 (gene 7040); experiment: BSK_KF3CT_TGFb1: BioMAP Diversity Plus: KF3CT Assay for Transforming growth factor beta 1 (TGFb1) Biomarker Activity (AID 2283072); conditions: primary human keratinocytes with fibroblasts; actives raise or lower the signal
Outline: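 ELISA quantifies TGF-b1 at 24 h post-dose in a primary human skin co-culture of keratinocytes and fibroblasts, with gain or loss judged against DMSO. Parallel SRB total-protein staining flags overt cytotoxicity.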

[18] = read-out: C-C motif chemokine 2 (Homo sapiens) (UniProt P13500); experiment: BSK_KF3CT_MCP1: BioMAP Diversity Plus: KF3CT Assay for Monocyte Chemoattractant Protein 1 (MCP1/CCL2) Biomarker Activity (AID 2283073); conditions: primary human keratinocytes with fibroblasts; actives raise or lower the signal
Outline: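 ELISA readout of MCP-1 after 24 h chemical dosing of a human skin primary co-culture of keratinocytes and foreskin fibroblasts. Activity was fitted in both directions against DMSO.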

[19] = read-out: Macrophage colony-stimulating factor (MCSF), CSF1 (gene 1435); experiment: BSK_hDFCGF_MCSF: BioMAP Diversity Plus: hDFCGF Assay for Macrophage colony-stimulating factor (MCSF) Biomarker Activity (AID 2283060); conditions: primary human foreskin fibroblasts; actives raise or lower the signal
Outline: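 Primary human foreskin fibroblasts dosed with chemical; 24 h later, M-CSF quantified by ELISA; curves fitted in both directions vs DMSO negative control.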

[20] = read-out: Matrix Metallopeptidase 9 (MMP9), MMP9 (gene 4318); experiment: BSK_KF3CT_MMP9: BioMAP Diversity Plus: KF3CT Assay for Matrix Metallopeptidase 9 (MMP9) Biomarker Activity (AID 2283074); conditions: primary human keratinocytes with fibroblasts; actives raise or lower the signal
Outline: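 MMP-9 quantified by ELISA after 24 h chemical treatment of primary human skin keratinocyte/fibroblast co-cultures; gain or loss fitted against DMSO, with parallel SRB staining (0.1% SRB, 560 nm) for overt cytotoxicity.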

With CCCCCCCCCCCCN(C)C the outcome [1] was “inactive”, the outcome [2] was “inactive” and the outcome [3] was “inactive”. For the same compound, the outcome [4] was “inactive”, the outcome [5] was “inactive” and the outcome [6] was “inactive”. For the same compound, the outcome [7] was “inactive”, the outcome [8] was “inactive” and the outcome [9] was “inactive”. The outcome [10] was “inactive”, the outcome [11] was “inactive” and the outcome [12] was “inactive”. The outcome [13] was “inactive”, the outcome [14] was “inactive” and the outcome [15] was “inactive”. The outcome [16] was “inactive”, the outcome [17] was “inactive” and the outcome [18] was “inactive”.

In the case of C=CC(Cl)CCl (stereo not drawn), the AC50 [1] is reported as 0.921 µM (active), the outcome [2] is reported as “inactive” and the outcome [3] is reported as “inactive”. For the same compound, the outcome [4] was “inactive”, the AC50 [5] was 20.4 µM (active) and the outcome [6] was “inactive”. The outcome [7] was “inactive”, the outcome [8] was “inactive” and the outcome [9] was “inactive”. For the same compound, the outcome [10] was “inactive”, the outcome [11] was “inactive” and the outcome [12] was “inactive”. For the same compound, the outcome [13] was “inactive”, the outcome [14] was “inactive” and the AC50 [15] was 0.0797 µM (active). The AC50 [16] was 0.181 µM (active), the AC50 [17] was 0.189 µM (active) and the outcome [18] was “inactive”.

For CCOC(=O)CCN(SN(C)C(=O)Oc1cccc2c1OC(C)(C)C2)C(C)C, the AC50 [1] was 20 µM (active), the AC50 [2] was 4.31 µM (active) and the outcome [3] was “inactive”. The outcome [4] was “inactive”, the AC50 [5] was 15.2 µM (active) and the AC50 [6] was 31 µM (active). The AC50 [7] was 33.5 µM (active), the AC50 [8] was 29.9 µM (active) and the outcome [9] was “inactive”. For the same compound, the AC50 [10] was 29.7 µM (active), the AC50 [11] was 28.7 µM (active) and the outcome [12] was “inactive”. The outcome [13] was “inactive”, the outcome [14] was “inactive” and the outcome [15] was “inactive”. The outcome [16] was “inactive”, the outcome [17] was “inactive” and the outcome [18] was “inactive”.

For CC(C=O)Cc1ccc2c(c1)OCO2 (stereo not drawn), the outcome [1] was “inactive”, the outcome [2] was “inactive” and the outcome [3] was “inactive”. For the same compound, the outcome [4] was “inactive”, the outcome [5] was “inactive” and the outcome [19] was “inactive”. The outcome [6] was “inactive”, the outcome [7] was “inactive” and the outcome [8] was “inactive”. The outcome [9] was “inactive”, the outcome [10] was “inactive” and the outcome [11] was “inactive”. For the same compound, the outcome [12] was “inactive”, the outcome [13] was “inactive” and the outcome [14] was “inactive”. The outcome [15] was “inactive”, the outcome [16] was “inactive” and the outcome [18] was “inactive”. The outcome [20] was “inactive”.

With Oc1cc(Cl)c(Cl)cc1Cl the outcome [1] was “inactive”, the AC50 [2] was 27.7 µM (active) and the outcome [3] was “inactive”. The outcome [4] was “inactive”, the AC50 [5] was 15.2 µM (active) and the outcome [19] was “inactive”. For the same compound, the AC50 [6] was 31.8 µM (active), the outcome [7] was “inactive” and the outcome [8] was “inactive”. The outcome [9] was “inactive”, the AC50 [10] was 7.54 µM (active) and the AC50 [11] was 34 µM (active). The outcome [12] was “inactive”, the outcome [13] was “inactive” and the outcome [14] was “inactive”. For the same compound, the outcome [15] was “inactive”, the outcome [16] was “inactive” and the AC50 [18] was 20 µM (active).

For OC(Cc1ccccc1Cl)(Cn1[nH]cnc1=S)C1(Cl)CC1 (stereo not drawn), the AC50 [1] was 36.3 µM (active), the AC50 [2] was 9.86 µM (active) and the outcome [3] was “inactive”. The outcome [4] was “inactive”, the AC50 [5] was 35.2 µM (active) and the AC50 [19] was 15 µM (active). For the same compound, the outcome [6] was “inactive”, the outcome [7] was “inactive” and the outcome [9] was “inactive”. For the same compound, the AC50 [10] was 17.8 µM (active), the outcome [11] was “inactive” and the outcome [12] was “inactive”. The outcome [13] was “inactive”, the outcome [14] was “inactive” and the outcome [15] was “inactive”. For the same compound, the AC50 [16] was 11.1 µM (active) and the outcome [18] was “inactive”.

— PubChem BioAssay (EPA / NIEHS)
